Source: the supplement of paper PMC3545927
The other results are listed elsewhere or left out. How many sequences the whole screen found active is unknown.

Biological target: furin, P09958
Experiment: furin cleavage Z-score vs untreated control; higher = more cleavage, active = 3.5 or more, inactive = 1 or less, 8 variable residues between constant flanks
How it was run: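 Purified furin cleaved 8-mer peptides that were fused to a cDNA oligonucleotide and held on magnetic beads by their N-terminus. Each 0.01 ml reaction used a 1:10 enzyme:substrate ratio in 50 mM HEPES pH 7.5 with CaCl2 and NaCl and ran 7.5, 15 or 30 min. Released DNA was adapter-tagged by PCR and sequenced, and read counts gave abundance. The cleavage Z-score came from log counts against furin-free reactions, lowess-adjusted and scaled by median absolute deviation.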

Sequence of furin, P09958 (P09958 whole entry): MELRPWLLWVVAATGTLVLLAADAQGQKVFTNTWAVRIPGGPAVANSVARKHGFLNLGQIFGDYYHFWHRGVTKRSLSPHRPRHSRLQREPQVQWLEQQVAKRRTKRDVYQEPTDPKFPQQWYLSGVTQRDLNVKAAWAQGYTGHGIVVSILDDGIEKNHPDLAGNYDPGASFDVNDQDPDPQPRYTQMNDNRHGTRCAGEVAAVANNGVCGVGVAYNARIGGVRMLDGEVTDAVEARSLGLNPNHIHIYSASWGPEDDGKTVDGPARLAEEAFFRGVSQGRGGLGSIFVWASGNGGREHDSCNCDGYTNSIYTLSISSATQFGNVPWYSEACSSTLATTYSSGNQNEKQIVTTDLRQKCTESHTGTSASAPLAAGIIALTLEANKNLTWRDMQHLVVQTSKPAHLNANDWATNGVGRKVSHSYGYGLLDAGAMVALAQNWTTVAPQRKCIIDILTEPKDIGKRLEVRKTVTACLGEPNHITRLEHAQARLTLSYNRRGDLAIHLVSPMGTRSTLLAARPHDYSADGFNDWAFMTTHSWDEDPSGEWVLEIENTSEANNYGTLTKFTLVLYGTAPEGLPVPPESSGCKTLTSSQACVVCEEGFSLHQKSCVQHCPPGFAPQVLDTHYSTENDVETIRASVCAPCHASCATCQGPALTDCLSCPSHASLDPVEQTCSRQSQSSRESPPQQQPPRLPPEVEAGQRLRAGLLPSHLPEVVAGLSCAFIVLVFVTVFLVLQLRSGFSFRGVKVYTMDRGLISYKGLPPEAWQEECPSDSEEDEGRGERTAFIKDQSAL

| Sequence | furin cleavage Z-score (7.5 min) | furin cleavage Z-score (15 min) | furin cleavage Z-score (30 min) |
| --- | --- | --- | --- |
| CAVLSGKPAIAGNASASA [HC1004] | -1.21 (inactive) | -0.08 (inactive) | -0.703 (inactive) |
| CAVLSRDGRKAGNASASA [FS-105] | -1.15 (inactive) | 0.968 (inactive) | 0.203 (inactive) |
| CASAHREPRLAGNASASA [FS-143] | -0.537 (inactive) | -2.16 (inactive) | -0.735 (inactive) |
| CAVLSRRKRHAGNASASA [FS-1430] | 13.5 (active) | 13.1 (active) | 9.48 (active) |
| CAPRYRRKRHAGNASASA [FS-1552] | 10.8 (active) | 11.7 (active) | 10.8 (active) |
| CASATRRKRHAGNASASA [FS-145] | 10.8 (active) | 9.07 (active) | 8.87 (active) |
| CASKKRKKKHAGNASASA [FS-720] | -0.105 (inactive) | 0.768 (inactive) | 1.79 |
| CARNMWSGTFAGNASASA [HC1187] | 1.59 | -0.0231 (inactive) | 2.71 |
| CAIDILAGYGAGNASASA [HC1085] | 0.177 (inactive) | -2.37 (inactive) | -1.48 (inactive) |
| CATFTIETITAGNASASA [HC895] | -1.54 (inactive) | -0.657 (inactive) | -0.39 (inactive) |
| CARKDRGASKAGNASASA [FS-1826] | -0.0944 (inactive) | -0.514 (inactive) | 0.14 (inactive) |
| CACDLDPQARAGNASASA [HC1492] | -0.128 (inactive) | -0.812 (inactive) | -1.68 (inactive) |
| CAREKRRQRNAGNASASA [FS-2135] | 2.7 | 5.06 (active) | 5.01 (active) |
| CAREKRRGVTAGNASASA [FS-1819] | 0.463 (inactive) | -0.946 (inactive) | 0.55 (inactive) |
| CAREKRWSVSAGNASASA [FS-2256] | 0.749 (inactive) | 1.64 | 3.68 (active) |
| CAREKRPSRSAGNASASA [FS-488] | 3.53 (active) | 6.66 (active) | 4.77 (active) |
| CADLSRPSRSAGNASASA [FS-757] | 0.456 (inactive) | 1.72 | 2.66 |
| CAMMLLISQAAGNASASA [HC529] | -0.436 (inactive) | -0.997 (inactive) | 1.3 |
| CADKMEECSQAGNASASA [HC1814] | -0.565 (inactive) | 0.769 (inactive) | -0.546 (inactive) |
| CAEINRVAACAGNASASA [HC1611] | 0.443 (inactive) | -0.785 (inactive) | -0.701 (inactive) |
| CAYHGRIPREAGNASASA [FS-1619] | 4.85 (active) | 5.6 (active) | 4.92 (active) |
| CAEHNRTPREAGNASASA [FS-20] | 6.46 (active) | 6.63 (active) | 5.97 (active) |

| Sequence | furin cleavage Z-score (7.5 min) | furin cleavage Z-score (15 min) | furin cleavage Z-score (30 min) |
| --- | --- | --- | --- |
| CARYNRPPREAGNASASA [FS-378] | 9.4 (active) | 8.69 (active) | 7.85 (active) |
| CARDGRYTPCAGNASASA [FS-2903] | 0.99 (inactive) | -0.489 (inactive) | -0.0469 (inactive) |
| CAGYELQGREAGNASASA [FS-534] | -1.04 (inactive) | -1.1 (inactive) | -1.02 (inactive) |
| CARYSAPPGDAGNASASA [HC1543] | -1 (inactive) | 0.134 (inactive) | -1.47 (inactive) |
| CASKFGYGAKAGNASASA [HC1420] | 0.531 (inactive) | 0.331 (inactive) | -1.23 (inactive) |
| CALAPGAKQNAGNASASA [HC362] | 0.735 (inactive) | -0.827 (inactive) | 0.525 (inactive) |
| CAVVCCSMSQAGNASASA [HC2102] | -0.199 (inactive) | 0.851 (inactive) | 0.49 (inactive) |
| CATKLITWGAAGNASASA [HC651] | 0.877 (inactive) | -0.214 (inactive) | -0.337 (inactive) |
| CALYGNEGCGAGNASASA [HC203] | -0.0812 (inactive) | 1.22 | 0.228 (inactive) |
| CARRHVGPGEAGNASASA [HC1112] | -0.341 (inactive) | -0.961 (inactive) | -0.867 (inactive) |
| CARRRRHAGEAGNASASA [FS-2404] | 6.46 (active) | 4.9 (active) | 5.66 (active) |
| CARRRRHPDEAGNASASA [FS-1785] | 5.6 (active) | 5.56 (active) | 4.6 (active) |
| CARRRRHPDDAGNASASA [FS-3063] | 3.1 | 4.81 (active) | 3.91 (active) |
| CATDNLKCPCAGNASASA [HC1214] | 0.631 (inactive) | -2.12 (inactive) | -1.25 (inactive) |
| CATEEAIYQCAGNASASA [HC1488] | 0.306 (inactive) | -0.635 (inactive) | 1.07 |
| CAQTLLFNILAGNASASA [HC1063] | 0.309 (inactive) | -0.599 (inactive) | 0.404 (inactive) |
| CATTSCSGSWAGNASASA [HC1877] | -0.56 (inactive) | -0.299 (inactive) | -0.313 (inactive) |
| CAEGPCHRPSAGNASASA [HC2336] | 0.811 (inactive) | 0.167 (inactive) | 0.259 (inactive) |
| CARPFRYKRKAGNASASA [FS-1402] | 7.84 (active) | 8.54 (active) | 7.38 (active) |
| CARPFRSFVPAGNASASA [FS-2499] | 0.343 (inactive) | 1.12 | 0.335 (inactive) |
| CAIITRYKRKAGNASASA [FS-338] | 6.56 (active) | 6.04 (active) | 6.05 (active) |
| CARPYRCKIKAGNASASA [FS-3032] | -0.856 (inactive) | -0.224 (inactive) | 1.6 |
